Laboratory results taken from PubChem BioAssay (EPA / NIEHS).
The source made the active and inactive calls. Rule for the calls: active = hit-call score of the fitted dose curve at least 0.9, where 1 is the maximum; inactive = score below 0.9.

Columns and labels:
[1] = IUF_NPC1_viability_72hr: Viability Assessment at 72 hours in the Leibniz Research Institute for Environmental Medicine (IUF) Neural Progenitor Cell Proliferation Assay (NPC1) (AID 2284209)
Description: IUF_NPC1 is a cell-based, multiplexed assay that uses hNPC, a human primary neural progenitor cells, with measurements taken at 72 hours after chemical dosing in a 96-well plate. Human neural progenitor cells (hNPC) are generated from human fetal brain cortex at gestational week (GW) 16-19. Grown in suspension culture and under proliferative conditions (proliferation media and growth factors), these cells represent neural progenitor cell proliferation. In the NPC1 assay, hNPC's are exposed to the test compound for 72h. Cell proliferation is assessed as an increase in sphere area using automated phase contrast imaging and as incorporation of Bromodeoxyuridine (BrdU) during DNA synthesis using a luminescence-based cell proliferation ELISA. In parallel, the cell viability is assessed using an alamar blue viability assay and the cytotoxicity using a lactate dehydrogenase dependent membrane integrity assay.IUF_NPC1_viability_72hr is one of 4 assay components measured from the IUF_NPC1 assay. It is designed to measure cell viability assessed as mitochondria-dependent reduction of resazurin to resorufin using the alamar blue cell viability assay. Viability is measured as a fluorescence signal (relative fluorescence unit) in a multiplate reader. Data from the IUF_NPC1_viability component was analyzed at the endpoint IUF_NPC1_viability in the positive analysis fitting direction relative to DMSO as the negative control and baseline of activity. Using a type of viability reporter, gain or loss-of-signal activity can be used to understand viability effects.
After the cell expansion period, the cells are cultured for up to four weeks in which they are passaged every week. Between one to three days after passaging, depending on the size chosen for passaging, spheres at a size of 0.3 mm are used in the assay. For the assessment of neural progenitor cell proliferation, the spheres are plated in poly-Hema coated 96-well U-bottom plates filled with proliferation medium containing growth factors (EGF and FGF). One 0.25 - 0.35 mm big sphere is plated in the middle of each well. Within 3 days NPCs proliferate and grow in size. Cultivation during the test method is performed at 37C and 5% CO2 at a pH of 7.2-7.6. As a positive control, spheres are cultivated in the absence of growth factors (EGF and FGF), which dramatically reduces proliferation. Exposure starts on the plating day (day 0) and is continued over three days, without chemical renewal, until the experiment is terminated. The assay is terminated by the assessment of cell viability, cytotoxicity, and proliferation by BrdU. All endpoints are generated from the same experimental run and from each well/sphere in the 96-well plate.

[2] = CCTE_Mundy_HCI_Cortical_Synap_Neur_Matur_NeuriteSpotCountPerNeuriteLength: CCTE's Synaptogenesis and Neurite Maturation Assay in rat cortical cells for Neurite Spot Count per Neurite Length, Mundy Lab (AID 2284210)
Summary of the method: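 Rat primary cortical cultures, AraC added at DIV 5 to suppress glia; chemical exposure from DIV 7 to DIV 12. Fixed cells stained for MAP2 and synaptophysin plus Hoechst; synaptophysin puncta per neurite length quantified by high-content imaging, relative to DMSO.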

[3] = CCTE_Mundy_HCI_Cortical_Synap_Neur_Matur_BPCount: CCTE's Synaptogenesis and Neurite Maturation Assay in rat cortical cells for Branch Point Count, Mundy Lab (AID 2284211)
Summary of the method: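 Rat primary cortical cultures, AraC added DIV 5; chemicals dosed DIV 7 through DIV 12. Fixed cells stained for MAP2, synaptophysin and Hoechst; neurite branch points counted by automated high-content imaging, fitted relative to DMSO.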

[4] = CCTE_Mundy_HCI_Cortical_NOG_NeuriteCount: CCTE's Neurite Outgrowth Assay in rat cortical cells for Neurite Count, Mundy Lab (AID 2284212);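 note: cells fixed about two days after chemical exposure began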
Summary of the method: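 Neurite number per cell from high-content imaging of betaIII-tubulin immunostaining, with Hoechst nuclear counterstain.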

[5] = CCTE_Mundy_HCI_Cortical_NOG_NeuriteLength: CCTE's Neurite Outgrowth Assay in rat cortical cells for Neurite Length, Mundy Lab (AID 2284213)
Summary of the method: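 Neurite length was read by high-content imaging of βIII-tubulin-labelled neurites in rat primary cortical cultures. Activity was fitted relative to DMSO.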

[6] = CCTE_Mundy_HCI_Cortical_Synap_Neur_Matur_NeuriteLength: CCTE's Synaptogenesis and Neurite Maturation Assay in rat cortical cells for Neurite Length, Mundy Lab (AID 2284214)
Summary of the method: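 Rat primary cortical cultures, AraC added DIV 5, dosed DIV 7 through DIV 12 […]. Fixed, MAP2/synaptophysin immunostained with Hoechst; neurite length by high-content imaging, fitted in positive direction versus DMSO.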

[7] = CCTE_Mundy_HCI_Cortical_Synap_Neur_Matur_NeuriteSpotCountPerNeuron: CCTE's Synaptogenesis and Neurite Maturation Assay in rat cortical cells for Neurite Spot Count per Neuron Count, Mundy Lab (AID 2284215)
Description: CCTE_Mundy_HCI_Cortical_Synap&Neurite_Matur is a multiplexed, cell-based-readout assay that uses rat primary cortical cells with measurements taken at 288.33 hours after chemical dosing in a microplate: 96-well plate.CCTE_Mundy_HCI_Cortical_Synap_Neur_Matur_NeuriteSpotCountPerNeuron is one of eight components of the CCTE_Mundy_HCI_Cortical_Synap&Neurite_Matur assay. It measures synaptogenesis and neurite maturation related to number of neurite-associated synapses (synaptophysin puncta) per neuron using High Content Imaging of fluorescently labelled markers.[…] Using a type of morphology reporter, loss -of-signal activity can be used to understand developmental effects.
Cells are plated onto 96 well plates and allowed 2 hr for attachment to the substrate. At days in vitro (DIV) 5, Cytosine Arabinoside (AraC) is added to arrest glial cell growth. Chemicals are dosed and a media change is performed at DIV 7 of differentiation and is continued through DIV 12 when the experiment is terminated. Cells are fixed with […] and Hoechst Dye. Cells are stained using Millipore Mouse anti-MAP2MAB3418 (1:800) and Millipore Rabbit anti-Synaptophysinsc-1750 (1:250) primary antibodies and Alexa Fluor-488 goat anti-mouse and AlexaFluor-546 goat anti-rabbit secondary antibodies to label neuronal cell nuclei, synapses and neurites. A Cellomics ArrayScan VTi HCS Reader is used for automated image acquisition and analysis of neurite outgrowth.

[8] = CCTE_Mundy_HCI_Cortical_Synap_Neur_Matur_SynapseCount: CCTE's Synaptogenesis and Neurite Maturation Assay in rat cortical cells for Synapse Count, Mundy Lab (AID 2284218)
Summary of the method: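 Rat primary cortical cultures, AraC at DIV 5, chemical dosing DIV 7 to DIV 12 (288.33 h). Fixed cells stained for MAP2, synaptophysin and Hoechst; synapses per neuron counted by high-content imaging, loss of signal versus DMSO.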

[9] = CCTE_Mundy_HCI_Cortical_Synap_Neur_Matur_NeuriteCount: CCTE's Synaptogenesis and Neurite Maturation Assay in rat cortical cells for Neurite Count, Mundy Lab (AID 2284222)
Summary of the method: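 Rat cortical neurons, 96-well; AraC DIV 5; chemical + media change DIV 7; end DIV 12. Fix PFA/Hoechst, anti-MAP2 + anti-synaptophysin IF. HCI neurite count vs DMSO baseline.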

[10] = TAMU_PeakParms_SingleDonor1434_Chronotropy: Texas A&M University (TAMU) 1.5-hr Human Induced Pluripotent Stem Cell (iPSC)-derived Cardiomyocytes Calcium (Ca+2) Flux Assay for Cardiotoxicity: Chronotropy (changes in peak frequency) (AID 2284217); details: actives raise or lower the signal
Summary of the method: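 Beat rate, as mean Ca2+-flux peak frequency, was read from donor 1434 iPSC cardiomyocytes 90 min after exposure to 0.2–100 uM test chemical (0.5% DMSO). Wells that stopped beating were excluded; EC05 from bidirectional DMSO-referenced fitting.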

Measured: AC50

N[C@@H](CCC(=O)O)C(=O)O
not listed: [10]
inactive: all other assays above

CC/C(=C(\c1ccccc1)c1ccc(OCCN(C)C)cc1)c1ccccc1
inactive: [10]

CCCCC(CC)COC(=O)COc1ccc(Cl)cc1C (configuration not stated)
inactive: [1] | [4] | [5]
active: [2] 24.2 µM | [3] 15.7 µM | [6] 14.1 µM | [7] 16.3 µM | [8] 16.4 µM | [9] 17.1 µM

CNC(=C[N+](=O)[O-])NCCSCc1ccc(CN(C)C)o1
inactive: [10]

CC(C)Cc1ccc(C(C)C(=O)O)cc1 (configuration not stated)
not listed: [10]
inactive: all other assays above

c1ccc2scnc2c1
not listed: [10]
inactive: all other assays above

N#CCCNCCC#N
not listed: [1]
inactive: all other assays above
